From PubChem BioAssay (NCATS) come the findings set out here.

Assay [1] deals with Glutathione peroxidase 1 (Homo sapiens) (UniProt P07203). Put plainly: Primary qHTS Assay for Inhibitors of Recombinant Selenoprotein Glutathione Peroxidase 1 (GPX1) (AID 1845191). Also: nearly all actives have a fitted effect of over 65% in size. As to activity, negative = inhibition: % is scaled to controls: 0 for no effect and ±100 for the full control effect. Put shortly: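 GPX1 10 nM, GR 100 nM, GSH 1 mM, NADPH 0.5 mM, CHP 0.5 mM (final). 30-min cpd preincubation, RT. Ex340/Em450 read t=0, t=15 min.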
(In general: Quantitative high-throughput screening tests each substance at several concentrations.)

Assay [2] deals with Phospholipid hydroperoxide glutathione peroxidase GPX4 (Homo sapiens) (UniProt P36969). Nature of the assay: Primary qHTS Assay for Inhibitors of Recombinant Selenoprotein Glutathione Peroxidase 4 (GPX4) (AID 1845192). Also: nearly all actives have a fitted effect of over 65% in size. Also: potency is read from the fitted curve at half-maximal effect. As to activity change, negative = inhibition: series mostly up to about 50 µM; % is scaled to controls: 0 for no effect and ±100 for the full control effect. In a few lines:
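qHTS, GR-coupled: GPX4 200 nM + cpd 30 min RT → GSH 1 mM, NADPH 0.5 mM, GR 100 nM → CHP 0.5 mM start; fluor 340/450 at t0 and t15 min; no-enzyme wells as control.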

Assay [3] addresses Luciferin 4-monooxygenase (Photinus pyralis) (UniProt P08659). Nature of the assay: Primary firefly luciferase (FLuc) qHTS assay for identification of artifact compounds. (AID 1845220). Also: nearly all actives have a fitted effect of over 60% in size.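 As to activity change, negative = inhibition: series mostly up to about 54 µM; plate controls were DMSO vehicle for no effect and no enzyme for full effect.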 Put shortly:
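In this counter-screen for luciferase artifacts, test compounds met substrate (10 uM each luciferin and ATP) before 10 nM enzyme started the reaction. Light output was measured 5 min later.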

“And” between values parts separate entries of the source, which are not always exact repeats. Equal values may be shown once. Inconclusive results are not listed. More than one record can exist for a structure, and the calls need not agree. The source made the active and inactive calls. Calls follow the shape of the dose curve; as a rule, active = well fitted inhibition curve with a large enough effect; inconclusive = small, poorly fitted or top-dose-only effect; inactive = flat fitted curve, though single readings scatter.

Glutathione peroxidase 1 (Homo sapiens), sequence (P07203 whole entry, looked up): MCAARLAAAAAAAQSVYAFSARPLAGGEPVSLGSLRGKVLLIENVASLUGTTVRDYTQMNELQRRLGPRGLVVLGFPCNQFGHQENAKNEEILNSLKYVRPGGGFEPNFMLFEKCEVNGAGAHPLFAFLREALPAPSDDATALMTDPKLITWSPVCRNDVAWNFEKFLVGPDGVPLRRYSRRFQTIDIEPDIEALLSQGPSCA
Phospholipid hydroperoxide glutathione peroxidase GPX4 (Homo sapiens), sequence (P36969 whole entry, looked up): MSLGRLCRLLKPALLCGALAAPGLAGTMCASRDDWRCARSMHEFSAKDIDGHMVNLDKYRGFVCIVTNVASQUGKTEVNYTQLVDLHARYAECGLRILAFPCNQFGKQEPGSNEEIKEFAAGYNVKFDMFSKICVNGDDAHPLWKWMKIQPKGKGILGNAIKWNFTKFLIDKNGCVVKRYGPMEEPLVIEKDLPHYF

For the compound `CC(C)=CC/C=C(/C)[C@H]1CC[C@]2(C)[C@@H]1[C@H](O)CC1[C@@]3(C)CC[C@H](O)C(C)(C)[C@@H]3[C@@H](O[C@@H]3O[C@H](CO)[C@@H](O)[C@H](O)[C@H]3O[C@@H]3O[C@@H](C)[C@H](O)[C@@H](O)[C@H]3O)C[C@]12C` (stereo not given in full), the Potency entry in assay [1], in assay [2] and in assay [3] was “inactive” throughout.

As to `CCCCNC(=O)[C@@H]1Cc2ccccc2N1C(=O)[C@@H](N)CC`, the Potency result in assay [1], in assay [2] and in assay [3] was “inactive” in each case.

`C[C@H]1CN(C[C@H](Cc2ccccc2)C(=O)NCC(=O)O)CC[C@@]1(C)c1cccc(O)c1`: the Potency entry in assay [1], in assay [2] and in assay [3] was “inactive” in each case.

`CCC(NC(=O)CC(NC(=O)C(CO)NC(=O)C(CC)NC(=O)c1ccc[nH]1)c1ccccc1)C(=O)O` (stereo not given): the Potency result in assay [1], in assay [2] and in assay [3] was “inactive” in each case.

Take `Clc1ccc(CN[C@H]2CCN(c3ncc(Br)cn3)C2)c(Cl)c1`: the Potency result in assay [1], in assay [2] and in assay [3] was “inactive” in each case.

For `CC(=O)NC(C(=O)OC1CCC(C)(C)C2CC=C3C(=O)OCC3(O)C12C)C(C)C` (stereo not given), the Potency entry in assay [1], in assay [2] and in assay [3] was “inactive” each time.

On to `C[C@H]1[C@H](C)CC[C@]2(C(=O)O)CC[C@]3(C(=O)O)C(=CCC4[C@@]5(C)CC[C@H](O[C@@H]6O[C@H](C)[C@@H](O)[C@H](O)[C@H]6O)C(C)(C)C5CC[C@]43C)[C@H]12` (stereo not given in full), for which the Potency entry in assay [1], in assay [2] and in assay [3] was “inactive” each time.

`CC(C)C1=CC2=CCC3[C@](C)(CCC[C@@]3(C)C(=O)O)C2CC1O` (stereo not given in full): the Potency entry in assay [1], in assay [2] and in assay [3] was “inactive” throughout.

On to `C[C@@H]1CC[C@]2(C(=O)O)CC[C@]3(C)C(=CCC4[C@]5(C)C(CC[C@]43C)C(C)(C)[C@@H](O)[C@H](O)[C@@H]5O)C2[C@]1(C)O` (stereo not given in full), for which the Potency result in assay [1], in assay [2] and in assay [3] was “inactive” each time.

For the compound `CC(=O)O[C@H]1[C@H](C)[C@@H](O)[C@H]2[C@@H]1C=C(C(=O)O)[C@H]1C[C@@H]3[C@H]([C@H]21)[C@H]1C(=O)O[C@@H]2CC[C@@]3(C)O[C@]1(O)[C@@H]2C`, the Potency entry in assay [1], in assay [2] and in assay [3] was “inactive” in each case.

`C/C=C1\[C@H](O[C@@H]2O[C@H](CO)[C@@H](O)[C@H](O)[C@H]2O)OC=C(C(=O)OC)[C@H]1CC(=O)OC`: the Potency entry in assay [1], in assay [2] and in assay [3] was “inactive” throughout.

As to `O=C(OCc1cccc(O)c1O[C@@H]1O[C@H](CO)[C@@H](O)[C@H](O)[C@H]1O)C1(O)C(=O)C2C=CC1C1C=CC(=O)C(O)(C(=O)OCc3cccc(O)c3O[C@@H]3O[C@H](CO)[C@@H](O)[C@H](O)[C@H]3O)C21` (stereo not given in full), the Potency result in assay [1] and in assay [2] was “inactive” each time. Besides, in assay [3], the outcome is “inactive [at 11.6 µM]”.

For `CCC(=O)N[C@@H]1Cc2ccccc2[C@H](c2ccccc2)C1`, the Potency entry in assay [1], in assay [2] and in assay [3] was “inactive” each time.

On to `CC1CCC2(C(=O)OC3OC(COC4OC(CO)C(O)C(O)C4O)C(O)C(O)C3O)CCC3(C)C(=CCC4C5(C)CCC(O)C(C)(C(=O)O)C5CCC43C)C2C1(C)O` (stereo not given), for which the Potency entry in assay [1] and in assay [2] was “inactive” each time. Moreover, in assay [3], the activity change, negative = inhibition was -4.02% [at 11.6 µM] (inactive).

For the compound `C[C@@H]1O[C@@H](O[C@H]2[C@H](OC(=O)[C@]34CCC(C)(C)C[C@H]3C3=CCC5[C@@]6(C)C[C@H](O)[C@H](O[C@@H]7O[C@H](CO)[C@@H](O[C@@H]8O[C@H](CO)[C@@H](O)[C@H](O)[C@H]8O)[C@H](O)[C@H]7O)[C@@](C)(CO)C6[C@H](O)C[C@@]5(C)[C@]3(C)C[C@H]4O)OC[C@H](O)[C@@H]2O)[C@H](O)[C@H](O)[C@H]1O[C@@H]1OC[C@@H](O)[C@H](O[C@@H]2OC[C@](O)(CO)[C@H]2O)[C@H]1O` (stereo not given in full), the activity, negative = inhibition in assay [1] is -19.6% [at 9.52 µM] (inactive). Further, the activity change, negative = inhibition in assay [2] was -11% [at 9.73 µM] (inactive); in assay [3], -27.8% [at 11.6 µM] (inactive).

For the compound `CC1(C)CC[C@]2(C(=O)O)CC[C@]3(C)C(=CCC4[C@@]5(C)CCC(O[C@@H]6OC[C@H](O)[C@H](O)[C@H]6O[C@@H]6O[C@H](CO)[C@@H](O)[C@H](O)[C@H]6O)[C@@](C)(CO)C5CC[C@]43C)[C@@H]2C1` (stereo not given in full), the Potency entry in assay [1], in assay [2] and in assay [3] was “inactive” in each case.

On to `Cc1c(-c2ccnn2C)cc(C(=O)NCc2ccc(S(C)(=O)=O)cn2)c(=O)n1-c1cccc(C(F)(F)F)c1`, for which the Potency result in assay [1] and in assay [3] was “inactive” each time. Also, the Potency entry in assay [2] was “inactive and 12.8 µM (active)”.

As for `Cc1cc(C)c(S(=O)(=O)N(Cc2ccc(-c3cccc(S(C)(=O)=O)c3)cc2)Cc2ccc(C(F)(F)F)o2)c(C)c1`, the Potency entry in assay [1], in assay [2] and in assay [3] was “inactive” each time.

As to `Nc1nonc1C(=Nc1ccc(F)c(Cl)c1)NO`, the Potency entry in assay [1], in assay [2] and in assay [3] was “inactive” in each case.

On to `COc1cc([C@@H]2Oc3c(OC)cc(CCCO)cc3[C@@H]2CO[C@@H]2O[C@H](CO)[C@@H](O)[C@H](O)[C@H]2O)ccc1O`, for which the Potency entry in assay [1], in assay [2] and in assay [3] was “inactive” in each case.

`C[C@@H]1O[C@@H](O[C@@H]2[C@@H](O)[C@H](O[C@@H]3[C@@H](O)[C@@H](O)[C@H](O[C@H]4[C@H](OC(=O)[C@]56CCC(C)(C)C[C@H]5C5=CCC7[C@@]8(C)C[C@H](O)[C@H](O[C@@H]9O[C@@H](C)[C@H](O)[C@@H](O)[C@H]9O)[C@@](C)(CO)C8CC[C@@]7(C)[C@]5(C)C[C@H]6O)O[C@H](C)[C@H](O)[C@@H]4O)O[C@H]3C)OC[C@H]2O)[C@H](O)[C@H](O)[C@H]1O` (stereo not given in full): the results for the outcome in assay [1] and in assay [3] were “inactive [at 9.52 µM]” and “inactive [at 11.6 µM]”, respectively. The activity change, negative = inhibition in assay [2] was 0.486% [at 9.73 µM] (inactive).

`CC1(C)C[C@H]2C3=CCC4[C@@]5(C)CC[C@H](O[C@H]6O[C@H](C(=O)O)[C@@H](O)[C@H](O)[C@H]6O[C@H]6O[C@H](CO)[C@@H](O)[C@H](O)[C@H]6O[C@@H]6O[C@H](CO)[C@@H](O)[C@H](O)[C@H]6O)[C@](C)(CO)C5CC[C@@]4(C)[C@]3(C)CC[C@@]2(C)[C@H](O[C@@H]2OC[C@H](O)[C@H](OC3O[C@H](CO)[C@@H](O)[C@H](O)[C@H]3O)[C@H]2O)[C@@H]1O` (stereo not given in full): the activity, negative = inhibition in assay [1] was 0.367% [at 9.52 µM] (inactive). Moreover, the outcome in assay [2] was “inactive [at 9.73 µM]”; in assay [3], “inactive [at 11.6 µM]”.

As for `C[C@@H]1O[C@@H](O[C@H]2[C@H](O[C@H]3CC[C@@]4(C)C(CC[C@]5(C)C4CC=C4[C@@H]6CC(C)(C)CC[C@]6(C(=O)O)CC[C@]45C)[C@]3(C)CO)OC[C@H](O)[C@@H]2O)[C@H](O)[C@H](O[C@@H]2OC[C@@H](O)[C@H](O)[C@H]2O)[C@H]1O` (stereo not given in full), the Potency entry in assay [1] and in assay [2] was “inactive” in each case. Also, the outcome in assay [3] is “inactive [at 11.6 µM]”.

`COc1cc(-c2cccc(O)c2)cc2c1OCO2`: the Potency entry in assay [1], in assay [2] and in assay [3] was “inactive” throughout.

For `C[C@@H]1O[C@@H](O[C@H]2[C@H](O[C@H]3[C@H](O[C@H]4CC[C@@]5(C=O)C(CC[C@]6(C)C5CC=C5C7CC(C)(C)C[C@@H](O)[C@]7(C)CC[C@]56C)C4(C)C)O[C@H](C(=O)O)[C@@H](O)[C@@H]3O)OC[C@@H](O)[C@@H]2O)[C@H](O)[C@H](O)[C@H]1O` (stereo not given in full), the Potency result in assay [1] and in assay [2] was “inactive” in each case. For the same compound, the activity change, negative = inhibition in assay [3] was 0.64% [at 11.6 µM] (inactive).

As for `CC1=CC(=O)C2C(C)(C)CCCC2(C)C12CCC1(COC(=O)C1)O2` (stereo not given), the Potency entry in assay [1], in assay [2] and in assay [3] was “inactive” each time.

Turning to `C=C1C(O[C@@H]2O[C@H](CO)[C@@H](O)[C@H](O)[C@@H]2O)CC2C(C)(C)C(O)CCC2(C)C1CC/C(C)=C\CO` (stereo not given in full), the Potency result in assay [1], in assay [2] and in assay [3] was “inactive” in each case.

On to `CCC(CCO[C@@H]1O[C@H](CO[C@H]2OC[C@](O)(CO)[C@H]2O)[C@@H](O)[C@H](O)[C@H]1O)C(C)(C)O` (stereo not given in full), for which the Potency result in assay [1], in assay [2] and in assay [3] was “inactive” each time.

As to `CC1=CC2(O)/C=C/C(C)(O)CC(O)/C=C/C(=O)OC23C(=O)NC(CC(C)C)C3C1C` (stereo not given), the Potency result in assay [1], in assay [2] and in assay [3] was “inactive” in each case.

Take `COC1CC(=O)C23C(=O)NC(CC(C)C)C2C(C)C(C)=CC3/C=C(\C)CCC1O` (stereo not given): the Potency entry in assay [1], in assay [2] and in assay [3] was “inactive” throughout.

In the case of `OC[C@H]1O[C@@H](OC(CCCCc2ccc(O)cc2)CCc2ccc(O)cc2)[C@H](O[C@@H]2OC[C@](O)(CO)[C@H]2O)[C@@H](O)[C@@H]1O` (stereo not given in full), the Potency entry in assay [1], in assay [2] and in assay [3] was “inactive” in each case.

For `C[C@@H]1O[C@@H](O[C@H]2[C@H](O[C@H]3[C@H](O[C@H]4CC[C@@]5(CO)C(CC[C@]6(C)C5CC=C5C7CC(C)(C)C[C@@H](O)[C@]7(C)CC[C@]56C)C4(C)C)O[C@H](C(=O)O)[C@@H](O)[C@@H]3O)OC[C@@H](O)[C@@H]2O)[C@H](O)[C@H](O)[C@H]1O` (stereo not given in full), the Potency result in assay [1] and in assay [2] was “inactive” in each case. Further, the outcome in assay [3] was “inactive [at 11.6 µM]”.

`Cc1nnc(C(C)C)n1C1CC2CCC(C1)N2CC[C@H](NC(=O)C1CCC(F)(F)CC1)c1ccccc1` (stereo not given in full): the Potency result in assay [1], in assay [2] and in assay [3] was “inactive” throughout.

In the case of `CN1CCC(c2c[nH]c3ccc(NC(=O)c4ccc(F)cc4)cc23)CC1`, the Potency result in assay [1], in assay [2] and in assay [3] was “inactive” throughout.

With `COc1ccc2c(c1)OC[C@]1(O)c3cc4c(cc3O[C@H]21)OCO4`, the Potency result in assay [1], in assay [2] and in assay [3] was “inactive” in each case.
